hgDAF12 agonist = agonists of H. glycines DAF-12 nuclear receptor; HEK293 GAL4-hgDAF12 UAS-luciferase reporter, agonist luminescence; normalized to butyrate control; activation, % at 6.8 µM; actives 1.8% (n = 370,000);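 active = activation above a cutoff set at the mean of all screened compounds plus 3 SD, cut at about 10% in these data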;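 also: 0% = DMSO wells and 100% = sodium butyrate wells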
DAX1 inh-1 = inhibitors of DAX1 repression of SF-1 activated StAR promoter; HEK293T StAR-luciferase reporter, SF-1/DAX-1 repression relief; AID 652010; actives 1.1% (n = 370,000); inhibition, % at 6.8 µM;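 active = inhibition above the mean over all tested compounds plus 3 SD, cut at about 3.6% in these data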;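 also: 0% = DAX-1 cells with DMSO and 100% = cells lacking DAX-1 with DMSO; higher inhibition means more luminescence from relief of DAX-1 repression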
ssDAF12 agonist = activators of S. stercoralis DAF-12 nuclear receptor; HEK293 ssDAF-12/GRIP1 lit1-tk-luc reporter, luminescence; % of 3 µM dafachronic acid response; activation, % at 6.8 µM; actives 1% (n = 370,000);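 active = activation above the mean over all tested compounds plus 3 SD, cut at about 0.9% in these data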;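 also: 0% = DMSO-only wells and 100% = 3 µM delta7-dafachronic acid wells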
hcDAF-12 act = activators of H. contortus DAF-12 nuclear receptor | HEK293 hcDAF-12 lit1-tk-luc reporter, luminescence; 0% DMSO, 100% Δ7-dafachronic acid | activation, % at 6.8 µM | actives 1.4% (n = 370,000) | AID 652067;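 active = activation above the mean of all tested compounds plus 3 SD, cut at about 5.5% in these data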;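 also: 100% = response to 3 µM Δ7-dafachronic acid high control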
SMARCA2 activ = SMARCA2 function activation, primary screen; MG213 cells, MMTV-luciferase reporter, dexamethasone, overnight; activation, % at 9.1 µM; actives 1% (n = 370,000); in the data active = activation above about 7.8%;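 also: 0% = vehicle wells and 100% = reference activator wells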
DAX1 inh-2 = inhibits human nuclear receptor DAX1; P51843; HEK293 Gal4-DAX1 luciferase reporter, luminescence; inhibition, % at 6.75 µM; actives 0.99% (n = 340,000);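 active = inhibition above the mean over all tested compounds plus 3 SD, cut at about 4.2% in these data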;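 also: 0% = DAX1-transfected cells with DMSO and 100% = empty-vector control cells with DMSO; inhibition shows as a rise in luminescence from relieved DAX1 repression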
Target sequence (P51843 207-470 limits assumed): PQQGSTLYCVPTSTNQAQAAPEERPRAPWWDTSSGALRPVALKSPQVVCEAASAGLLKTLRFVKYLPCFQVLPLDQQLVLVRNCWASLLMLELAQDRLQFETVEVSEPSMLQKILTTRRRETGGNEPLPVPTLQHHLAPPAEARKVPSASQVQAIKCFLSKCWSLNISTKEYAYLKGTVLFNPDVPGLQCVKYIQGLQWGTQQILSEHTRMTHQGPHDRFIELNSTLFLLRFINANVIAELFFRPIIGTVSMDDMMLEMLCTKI
SMARCA2 act conf = confirmation of SMARCA2 (BRM) function activators; MG213 cells, MMTV-luciferase with dexamethasone, luminescence, overnight; MG213 cells expressing E1A, Rb sequestered; DMSO wells 0%, reference activator 100%; actives 30% (n = 3,500); shares compounds with SMARCA2 activ; activation, % at 9.1 µM;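 active = activation above its plate's cutoff, the mean activation of tested wells plus 3 SD, cut at about 7.9% in these data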
GAL4-VP16 Luc = GAL4-VP16 reporter activation counter-screen; activation, % at 9.1 µM; actives 41% (n = 3,500); shares compounds with SMARCA2 activ; HEK293 GAL4-VP16 pG5luc reporter, luciferase luminescence; scaled: DMSO wells 0%, SAHA wells 100%;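 active = activation above the solvent-only control well mean plus 3 SD, averaged across control plates, cut at about 5.2% in these data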
Active calls of the source: *; . = not tested or not shown. Sampled rows, rich in hits. Any-hit rate of the full collection: about 4.8%.

SMILES	hgDAF12 agonist	DAX1 inh-1	ssDAF12 agonist	hcDAF-12 act	SMARCA2 activ	DAX1 inh-2	SMARCA2 act conf	GAL4-VP16 Luc
CCC1([N+](=O)[O-])COC(C=Cc2ccccc2)OC1 (configuration not stated)	3.0	2.9	-1.3	-1.9	9.7*	2.1	5.4	3.5
Cc1nc(NCCc2ccccc2)sc1C(=O)N(C)C	5.5	0.5	-1.1	1.1	8.6*	3.6	3.3	4.3
O=C(NC1CCCCN(Cc2cccc(C(F)(F)F)c2)C1=O)c1cccc(F)c1 (configuration not stated)	-3.2	-0.2	-1.1	0.2	-4.5	.	.	.
CC(=O)N/N=C(\C)CC(=O)Nc1ccc2c(c1)OCCO2	0.4	-0.6	-1.4	-0.4	3.2	0.2	.	.
Cc1cc(C)cc(Cn2cc(CN3CC(N4CCCC4)CS3(=O)=O)nn2)c1 (configuration not stated)	0.7	0.8	-1.2	-1.1	-3.7	.	.	.
CNC(=O)NC(=S)NC(=O)c1ccc(OC)cc1	3.9	0.6	-1.2	0.4	10.5*	1.3	0.5	2.2
Cc1cc(C)cc(Cn2cc(CN3CC(N4CCCCC4)CS3(=O)=O)nn2)c1 (configuration not stated)	4.4	-1.0	-1.1	-2.8	8.2*	.	0.9	-0.3
COc1ccc(-c2nc(-c3ccncc3)no2)cc1OC	9.4	1.3	0.5	2.9	12.3*	2.0	6.4	8.8*
COc1cccc(NC(=O)NCCC2=CCCCC2)c1	7.7	1.0	0.2	1.0	15.9*	0.8	5.3	11.5*
C[C@H](O)[C@@H]1C(=O)N2CCc3c([nH]c4cccc(-c5ccccc5)c34)[C@@H]2C[C@@H]1N(C)C(=O)OCc1ccccc1	2.2	0.3	-1.2	-1.4	0.1	.	.	.
COc1ccccc1C(=O)N1CCN(C(=O)[C@H](CCc2ccccc2)NC(=O)[C@H]2O[C@@H](n3cnc4c(N)ncnc43)[C@H](O)[C@@H]2O)CC1	-0.2	0.6	-1.6	1.2	0.0	.	.	.
Cc1cc(NC(=O)c2ccccc2Cl)ccc1NC(=O)c1ccccc1Cl	-0.8	-0.2	0.0	-3.3	0.7	-1.1	.	.
COc1ccc(OC)c(/C=C2\SC(N3CCCCC3)=NC2=O)c1	0.7	0.2	-0.9	-3.3	8.0*	-0.6	3.2	3.5
COc1ccc(/C=N/NC(=O)CN(C2=NS(=O)(=O)c3ccccc32)c2ccccc2)cc1OC	-2.2	0.3	-0.8	-2.1	8.1*	-0.8	6.1	0.6
CCc1sc(NC(=O)CN2CCOCC2)nc1-c1ccccc1	-3.6	0.4	-1.1	-0.5	8.7*	-0.3	-2.7	-1.9
Cc1ccc(CNC(=O)COc2ccc(C)nc2[N+](=O)[O-])cc1	-1.4	-0.4	-0.7	-4.0	0.5	0.0	.	.
CC(=O)N1CCC(=NNc2ccc(S(N)(=O)=O)cc2[N+](=O)[O-])CC1	-3.0	-0.1	-1.6	-2.6	-0.3	-1.8	.	.
O=C(NC(=S)NCc1cccnc1)c1cc2ccccc2o1	3.7	-0.7	-1.3	-0.5	1.5	-0.3	.	.
O=C(/C=C/c1ccc(O)cc1)c1ccc(O)cc1O	7.5	0.5	-0.2	0.2	8.1*	-1.2	10.5*	1.4
COc1ccccc1/C=C/C(=O)OCC(=O)Nc1ccc(Cl)cn1	1.6	0.2	-1.2	1.0	8.9*	2.4	10.6*	0.6
CC(COc1cccc(F)c1)CN1CCC(C(O)(c2ccccc2)c2ccccc2)CC1 (configuration not stated)	2.9	0.7	-0.9	-2.9	-5.7	.	.	.
CCOC(=O)c1ccc2ncc(C(=O)OCC)c(NCc3ccco3)c2c1	1.0	0.3	-1.3	-2.0	13.3*	-0.3	0.4	3.5
CN(C)c1cccc(C(=O)Nc2cccc(S(=O)(=O)NC3=NCCC3)c2)c1	6.3	-0.9	0.8	0.5	8.3*	1.3	14.6*	5.3*
OC1(Cc2ccccc2)CCN(c2ncnc3sccc23)CC1	-9.1	.	-2.2	-5.5	.	.	.	.
COc1ccc(C(=O)NC(=S)NCC2CCCO2)cc1 (configuration not stated)	1.7	0.3	-0.4	0.7	10.7*	1.2	2.3	4.2
O=C1SC(Cc2ccccc2)C(=O)N1c1ccccc1 (configuration not stated)	-1.0	-0.4	0.0	-1.0	8.3*	.	-4.4	0.0
CCc1c(C)nc2cc(-c3ccc(OC)cc3)[nH]n2c1=O	4.7	1.7	-1.4	-0.3	8.9*	0.2	10.9*	10.6*
COc1cccc2oc3ccc(C#Cc4ccccn4)cc3c(=O)c12	11.0*	3.0	-0.2	3.3	10.4*	2.5	2.8	10.3*
